From the supplement of paper PMC11001985

Compound: C#CCNC(=O)CCSSCCC(=O)NCCc1ccc(C=O)c(C=O)c1
Experiment: lysine labeling ratio R10:1 (500 µM / 50 µM probe), SILAC-ABPP in living cells; higher = lower intrinsic lysine reactivity toward the probe, active = 2 or less
Conditions: HeLa; probe concentrations 500 vs 50 µM
Procedure, shortened: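 In PBS at room temperature, living HeLa cells grown with SILAC light or heavy labels were treated with 50 µM or 500 µM of an alkyne-tagged, disulfide-linked lysine probe, with label swaps in both directions. Analysis was by LC-MS/MS on a TIMS-TOF Pro after click to biotin-azide, neutravidin capture and DTT release. For each lysine, R is the median across forward and reverse replicates of the filtered median high-probe/low-probe MS1 peptide ratio, capped at 20.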

Chain of UniProt P42892 (P42892 whole entry): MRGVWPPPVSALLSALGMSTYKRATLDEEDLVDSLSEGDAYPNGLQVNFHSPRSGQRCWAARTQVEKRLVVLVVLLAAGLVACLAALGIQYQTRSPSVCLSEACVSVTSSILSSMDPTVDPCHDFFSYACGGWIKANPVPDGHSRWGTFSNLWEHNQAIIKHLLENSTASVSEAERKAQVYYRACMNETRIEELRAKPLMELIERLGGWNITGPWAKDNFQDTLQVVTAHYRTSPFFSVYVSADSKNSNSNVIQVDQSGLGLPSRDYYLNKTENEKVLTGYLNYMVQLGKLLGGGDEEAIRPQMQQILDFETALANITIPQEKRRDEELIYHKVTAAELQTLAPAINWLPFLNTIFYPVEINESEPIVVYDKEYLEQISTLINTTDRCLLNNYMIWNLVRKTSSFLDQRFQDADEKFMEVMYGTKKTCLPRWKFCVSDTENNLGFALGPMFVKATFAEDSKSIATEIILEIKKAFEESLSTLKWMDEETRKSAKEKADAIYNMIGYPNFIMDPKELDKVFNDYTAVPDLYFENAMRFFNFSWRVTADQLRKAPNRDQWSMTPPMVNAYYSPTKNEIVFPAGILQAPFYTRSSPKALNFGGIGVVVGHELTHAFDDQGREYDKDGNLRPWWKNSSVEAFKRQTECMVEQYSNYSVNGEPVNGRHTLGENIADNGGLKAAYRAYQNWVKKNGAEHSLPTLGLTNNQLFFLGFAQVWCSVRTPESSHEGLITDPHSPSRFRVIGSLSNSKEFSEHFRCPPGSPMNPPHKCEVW
Chain of UniProt Q9P2B2 (Q9P2B2 whole entry): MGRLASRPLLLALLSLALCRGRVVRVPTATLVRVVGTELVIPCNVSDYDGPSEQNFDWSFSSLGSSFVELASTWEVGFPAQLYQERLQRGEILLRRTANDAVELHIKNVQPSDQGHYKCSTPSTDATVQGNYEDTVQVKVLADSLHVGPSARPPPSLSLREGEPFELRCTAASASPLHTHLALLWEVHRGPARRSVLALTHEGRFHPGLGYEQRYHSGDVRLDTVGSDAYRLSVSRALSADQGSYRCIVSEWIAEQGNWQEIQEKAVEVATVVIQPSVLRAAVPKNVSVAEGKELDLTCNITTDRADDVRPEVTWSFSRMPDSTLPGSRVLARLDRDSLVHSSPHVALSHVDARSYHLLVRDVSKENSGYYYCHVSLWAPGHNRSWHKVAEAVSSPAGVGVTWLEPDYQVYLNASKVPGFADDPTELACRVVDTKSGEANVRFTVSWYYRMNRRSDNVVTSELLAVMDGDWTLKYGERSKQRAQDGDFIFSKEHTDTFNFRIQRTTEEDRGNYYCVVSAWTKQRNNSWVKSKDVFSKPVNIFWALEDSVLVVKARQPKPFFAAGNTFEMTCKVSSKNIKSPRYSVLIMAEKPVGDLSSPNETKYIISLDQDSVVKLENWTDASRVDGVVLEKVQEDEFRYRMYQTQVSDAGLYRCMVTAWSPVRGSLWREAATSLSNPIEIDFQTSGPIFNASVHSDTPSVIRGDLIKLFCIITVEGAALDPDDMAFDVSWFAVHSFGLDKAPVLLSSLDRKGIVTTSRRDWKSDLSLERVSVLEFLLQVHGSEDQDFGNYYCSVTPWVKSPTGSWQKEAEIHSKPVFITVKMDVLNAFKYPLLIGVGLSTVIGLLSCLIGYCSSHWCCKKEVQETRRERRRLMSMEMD
Chain of UniProt P08069 (P08069 whole entry, looked up): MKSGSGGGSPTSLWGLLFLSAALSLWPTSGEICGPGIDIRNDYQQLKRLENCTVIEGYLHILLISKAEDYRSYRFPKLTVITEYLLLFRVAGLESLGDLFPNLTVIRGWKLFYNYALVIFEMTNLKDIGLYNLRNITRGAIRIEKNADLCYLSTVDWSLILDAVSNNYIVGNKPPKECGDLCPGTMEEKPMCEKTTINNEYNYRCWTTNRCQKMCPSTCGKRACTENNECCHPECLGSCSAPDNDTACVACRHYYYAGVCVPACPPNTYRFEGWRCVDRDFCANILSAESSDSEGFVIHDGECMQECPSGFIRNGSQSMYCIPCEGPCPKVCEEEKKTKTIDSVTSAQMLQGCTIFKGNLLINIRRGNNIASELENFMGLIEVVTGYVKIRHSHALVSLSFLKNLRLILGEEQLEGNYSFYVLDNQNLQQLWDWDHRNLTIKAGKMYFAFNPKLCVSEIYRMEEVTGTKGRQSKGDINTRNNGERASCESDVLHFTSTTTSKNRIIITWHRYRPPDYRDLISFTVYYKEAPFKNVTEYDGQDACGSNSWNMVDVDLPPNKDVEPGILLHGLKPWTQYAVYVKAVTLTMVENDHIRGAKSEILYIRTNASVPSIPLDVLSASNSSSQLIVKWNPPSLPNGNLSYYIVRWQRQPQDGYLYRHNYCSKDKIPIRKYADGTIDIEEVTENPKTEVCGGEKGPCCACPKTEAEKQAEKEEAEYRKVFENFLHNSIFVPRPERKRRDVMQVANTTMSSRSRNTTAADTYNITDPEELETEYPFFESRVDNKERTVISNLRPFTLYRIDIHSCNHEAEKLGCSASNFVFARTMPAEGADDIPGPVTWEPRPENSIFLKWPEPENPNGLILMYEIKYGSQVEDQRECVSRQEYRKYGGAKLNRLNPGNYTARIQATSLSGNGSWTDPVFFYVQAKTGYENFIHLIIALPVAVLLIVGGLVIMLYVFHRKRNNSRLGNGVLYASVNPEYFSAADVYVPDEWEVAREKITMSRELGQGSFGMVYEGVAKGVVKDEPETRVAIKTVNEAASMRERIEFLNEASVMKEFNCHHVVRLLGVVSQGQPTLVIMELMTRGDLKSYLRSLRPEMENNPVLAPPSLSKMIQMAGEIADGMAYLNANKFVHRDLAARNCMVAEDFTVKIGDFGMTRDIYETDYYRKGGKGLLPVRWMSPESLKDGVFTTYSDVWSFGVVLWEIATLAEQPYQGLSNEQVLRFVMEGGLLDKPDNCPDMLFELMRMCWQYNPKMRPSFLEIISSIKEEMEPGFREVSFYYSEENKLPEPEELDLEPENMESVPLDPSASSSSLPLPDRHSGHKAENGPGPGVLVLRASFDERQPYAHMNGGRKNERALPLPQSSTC
Chain of UniProt P16144 (P16144 whole entry): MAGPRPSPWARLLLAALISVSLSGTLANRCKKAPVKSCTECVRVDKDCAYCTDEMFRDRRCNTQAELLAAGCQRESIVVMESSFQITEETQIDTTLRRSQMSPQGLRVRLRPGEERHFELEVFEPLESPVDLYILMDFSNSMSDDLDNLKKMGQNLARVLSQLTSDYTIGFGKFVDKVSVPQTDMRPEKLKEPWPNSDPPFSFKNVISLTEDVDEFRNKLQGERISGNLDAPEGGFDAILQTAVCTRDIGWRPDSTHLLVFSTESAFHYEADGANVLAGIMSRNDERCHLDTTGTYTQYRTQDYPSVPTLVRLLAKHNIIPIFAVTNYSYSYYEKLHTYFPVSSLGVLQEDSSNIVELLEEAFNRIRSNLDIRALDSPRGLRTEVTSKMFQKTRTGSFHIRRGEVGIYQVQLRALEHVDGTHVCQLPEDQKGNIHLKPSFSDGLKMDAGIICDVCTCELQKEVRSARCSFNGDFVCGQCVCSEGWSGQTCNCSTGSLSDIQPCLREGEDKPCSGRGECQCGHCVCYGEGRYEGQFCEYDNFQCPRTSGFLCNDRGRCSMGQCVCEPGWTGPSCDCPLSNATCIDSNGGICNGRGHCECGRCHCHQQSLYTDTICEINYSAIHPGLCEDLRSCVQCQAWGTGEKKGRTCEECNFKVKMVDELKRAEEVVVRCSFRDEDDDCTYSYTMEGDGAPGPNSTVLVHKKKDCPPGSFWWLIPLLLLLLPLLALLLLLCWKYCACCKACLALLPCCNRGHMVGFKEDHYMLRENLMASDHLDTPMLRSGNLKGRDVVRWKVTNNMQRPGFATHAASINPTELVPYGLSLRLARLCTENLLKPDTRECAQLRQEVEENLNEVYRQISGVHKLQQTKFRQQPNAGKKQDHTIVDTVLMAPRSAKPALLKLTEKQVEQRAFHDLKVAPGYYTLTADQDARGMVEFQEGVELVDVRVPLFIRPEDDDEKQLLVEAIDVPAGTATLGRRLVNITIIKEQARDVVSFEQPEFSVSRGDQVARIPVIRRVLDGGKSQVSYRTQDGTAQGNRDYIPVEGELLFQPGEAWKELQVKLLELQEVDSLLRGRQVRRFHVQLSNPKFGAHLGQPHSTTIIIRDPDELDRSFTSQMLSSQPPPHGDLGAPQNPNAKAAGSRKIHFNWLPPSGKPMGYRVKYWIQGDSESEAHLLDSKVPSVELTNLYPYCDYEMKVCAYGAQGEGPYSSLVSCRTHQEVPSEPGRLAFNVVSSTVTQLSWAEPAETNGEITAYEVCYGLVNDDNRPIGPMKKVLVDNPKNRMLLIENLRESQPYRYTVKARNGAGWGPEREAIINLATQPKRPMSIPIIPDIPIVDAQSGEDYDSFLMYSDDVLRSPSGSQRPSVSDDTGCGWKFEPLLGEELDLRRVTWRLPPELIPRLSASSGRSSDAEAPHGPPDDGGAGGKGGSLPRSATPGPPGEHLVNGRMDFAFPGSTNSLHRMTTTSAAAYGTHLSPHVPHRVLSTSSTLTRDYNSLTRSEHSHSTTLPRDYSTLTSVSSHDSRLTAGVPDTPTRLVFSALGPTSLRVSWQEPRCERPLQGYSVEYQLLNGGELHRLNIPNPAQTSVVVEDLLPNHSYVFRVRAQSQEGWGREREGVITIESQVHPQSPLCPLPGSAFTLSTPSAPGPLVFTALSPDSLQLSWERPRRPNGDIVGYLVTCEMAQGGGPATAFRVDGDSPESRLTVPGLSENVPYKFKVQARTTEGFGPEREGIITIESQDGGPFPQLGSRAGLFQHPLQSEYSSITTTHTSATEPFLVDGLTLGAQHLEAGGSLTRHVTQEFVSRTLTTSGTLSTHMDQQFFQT
Chain of UniProt P15328 (P15328 whole entry, looked up): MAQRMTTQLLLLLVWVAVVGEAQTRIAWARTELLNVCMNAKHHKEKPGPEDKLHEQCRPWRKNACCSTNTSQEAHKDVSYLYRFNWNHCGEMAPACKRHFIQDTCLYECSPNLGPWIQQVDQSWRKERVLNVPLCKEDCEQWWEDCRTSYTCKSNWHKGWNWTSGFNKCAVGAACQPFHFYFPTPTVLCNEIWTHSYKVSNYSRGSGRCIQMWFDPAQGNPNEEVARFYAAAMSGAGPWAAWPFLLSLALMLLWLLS

Lysine labeling ratio R10:1, active:
CACNA2D1 (lysine site: K88) (UniProt P54289) 1.78
UniProt P62269 (lysine site: K106) 1.85
UniProt P16144 (lysine site: K392) 0.94
UniProt Q9UHN6 (lysine site: K846) 1.51
EPRS (lysine site: K360) (UniProt P07814) 1.77
ATP2A2 (lysine site: K757) (UniProt P16615) 1.36
LAMB1 (lysine site: K158) (UniProt P07942) 1.78
GAPDH (lysine site: K5) (UniProt P04406) 1.43
AHCY (lysine site: K20) (UniProt P23526) 1.54
UGDH (lysine site: K107) (UniProt O60701) 1.1

Lysine labeling ratio R10:1, inactive:
DSG2 (lysine site: K72) (UniProt Q14126) 2.67
UniProt P08240 (lysine site: K220) 2.1
TXNRD1 (lysine site: K396) (UniProt Q16881) 2.09
TPI1 (lysine site: K188) (UniProt P60174) 4.28
UniProt P05787 (lysine site: K304) 7.25
UniProt P62244 (lysine site: K32) 4.35
IGF1R (lysine site: K474) (UniProt P08069) 3.24
ECE1 (lysine site: K676) (UniProt P42892) 3.15
ANPEP (lysine site: K923) (UniProt P15144) 2.33
UniProt P46781 (lysine site: K139) 3
H2AFY (lysine site: K18) (UniProt O75367) 3.07
ACIN1 (lysine site: K81) (UniProt Q9UKV3) 3.67
JPT2 (lysine site: K67) (UniProt Q9H910) 4.42
TST (lysine site: K24) (UniProt Q16762) 2.33
FZD1 (lysine site: K273) (UniProt Q9UP38) 4.28
UniProt O60245 (lysine site: K223) 5.15
FAS (lysine site: K126) (UniProt P25445) 2.16
UniProt P25705 (lysine site: K261) 2.94
HSPA8 (lysine site: K328) (UniProt P11142) 3.91
PSMA2 (lysine site: K53) (UniProt P25787) 2.94
SPTAN1 (lysine site: K1699) (UniProt Q13813) 3.27
FAT1 (lysine site: K894) (UniProt Q14517) 2.53
TCP1 (lysine site: K199) (UniProt P17987) 4.14
MYH9 (lysine site: K1754) (UniProt P35579) 3.66
HSP90B1 (lysine site: K97) (UniProt P14625) 5.42
C3 (lysine site: K1051) (UniProt P01024) 6.25
PTGFRN (lysine site: K522) (UniProt Q9P2B2) 2.13
ECE1 (lysine site: K197) (UniProt P42892) 2.89
PTGFRN (lysine site: K435) (UniProt Q9P2B2) 5.47
FOLR1 (lysine site: K46) (UniProt P15328) 12.6
